# PI5P4Ka inh – blocks human PI5P4K alpha kinase activity. P48426. PI5P4Kalpha enzyme, ADP-Glo luminescence, 60 min; active compounds read low. max response, %. 330,000 compounds, 1.2% hits; active = max response of -50% or lower; inconclusive = between -30% and -50%; inactive = -30% or higher; also: value at the top dose of about 77 µM; % is scaled to controls: 0 for no effect and ±100 for the full control effect
#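 Luminescence from ADP-Glo served as readout of PI5P4Kalpha activity in a qHTS format. Reaction: enzyme, substrate, compound, ATP at 5 microM final, 60 min at RT.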
# KDM4E inh – inhibitors of human JMJD2E histone demethylase; 230,000 compounds, 1.6% hits; JMJD2E catalytic domain, FDH-coupled NADH fluorescence (FDH is formaldehyde dehydrogenase); Potency, µM (top dose mostly 57.1 µM), without a hit: at the top dose activity change, negative = inhibition, actives largely listed as inhibitors; B2RXH2; active = well fitted inhibition curve with a large enough effect, not every such curve was filed as active; inconclusive = small, poorly fitted or top-dose-only effect, or another doubt; inactive = no such curve, though single readings can be large or run the other way;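 also: potency is read from the fitted curve at half-maximal effect; 0% = wells with enzyme and -100% = buffer wells without enzyme; nearly all actives have a fitted effect of over 50% in size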
# L3MBTL1 block – L3MBTL1 (human) inhibition. 230,000 compounds, 0.66% hits. AID 485360. AlphaScreen L3MBTL1–H3K9me1 peptide binding. Q9Y468. Potency, µM (titrated, usually from 57.1 µM), for inactives: at the top dose activity, negative = inhibition, usual class: inhibitors; also: potency is read from the fitted curve at half-maximal effect; % is scaled to controls: 0 for no effect and ±100 for the full control effect; nearly all actives have a fitted effect of over 60% in size
# Target sequence (Q9Y468 whole entry, looked up): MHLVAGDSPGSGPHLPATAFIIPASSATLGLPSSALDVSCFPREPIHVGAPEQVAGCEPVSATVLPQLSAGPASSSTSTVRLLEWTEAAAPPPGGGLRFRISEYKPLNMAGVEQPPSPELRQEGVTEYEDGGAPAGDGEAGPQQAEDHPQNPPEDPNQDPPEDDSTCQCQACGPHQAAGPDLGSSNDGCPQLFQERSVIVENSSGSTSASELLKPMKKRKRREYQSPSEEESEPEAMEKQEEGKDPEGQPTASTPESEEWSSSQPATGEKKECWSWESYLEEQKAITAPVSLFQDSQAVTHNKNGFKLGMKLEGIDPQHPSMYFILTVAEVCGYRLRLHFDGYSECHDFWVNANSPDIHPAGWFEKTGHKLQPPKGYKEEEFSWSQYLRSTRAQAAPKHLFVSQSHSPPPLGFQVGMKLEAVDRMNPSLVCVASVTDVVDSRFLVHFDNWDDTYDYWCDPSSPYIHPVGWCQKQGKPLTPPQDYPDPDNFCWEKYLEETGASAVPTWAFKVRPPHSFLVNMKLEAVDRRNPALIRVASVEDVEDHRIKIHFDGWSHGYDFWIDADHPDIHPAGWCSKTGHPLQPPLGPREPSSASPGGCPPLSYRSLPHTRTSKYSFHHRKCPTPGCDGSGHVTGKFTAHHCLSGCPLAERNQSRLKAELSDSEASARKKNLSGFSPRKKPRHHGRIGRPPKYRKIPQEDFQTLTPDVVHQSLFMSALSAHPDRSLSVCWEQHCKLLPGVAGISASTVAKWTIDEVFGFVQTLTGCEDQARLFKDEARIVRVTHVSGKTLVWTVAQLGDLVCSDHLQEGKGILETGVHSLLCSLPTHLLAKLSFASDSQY
#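 AlphaScreen assay: L3MBTL1 (50 nM final) was preincubated 30 min at room temperature with biotinylated H3(1-15)K9me1 peptide (75 nM final), then 30 min with library compounds; streptavidin donor and nickel chelate acceptor beads (10 ug/mL final) added, 30 min dark.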
# HP1b chromo inh – HP1-beta chromodomain-methylated histone interaction inhibition | P83916 | AlphaScreen HP1-beta / biotin-H3K9me3 peptide binding | Potency, µM (series often up to 114 µM), inactives show at the top dose activity change, negative = inhibition, most hits filed as inhibitors | 390,000 compounds, 0.56% hits; also: potency is read from the fitted curve at half-maximal effect; nearly all actives have a fitted effect of over 70% in size
#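 HP1-beta protein (50 nM final) preincubated 30 min at room temperature with biotinylated H3(1-18)K9me3 peptide (50 nM) in PBS pH 7.4, 0.01% Tween-20, then compound added for 30 min. AlphaScreen streptavidin donor/nickel chelate acceptor beads (10 ug/mL final), 30 min dark, luminescence read.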
# JMJD2A Tudor inh – blocks the human JMJD2A Tudor domain | O75164 | AID 504339 | AlphaScreen JMJD2A-Tudor / H3K4me3 peptide binding | Potency, µM (doses to about 114 µM), for the others: at the highest dose activity change, negative = inhibition, hits mostly inhibitors | 390,000 compounds, 4.4% hits; also: potency is read from the fitted curve at half-maximal effect; % is scaled to controls: 0 for no effect and ±100 for the full control effect; nearly all actives have a fitted effect of over 50% in size
# BAZ2B inh – BAZ2B (human) inhibition. Q9UIF8. AlphaScreen BAZ2B-H3K14Ac peptide displacement. Potency, µM (titrated, usually from 114 µM), without a hit: at the top dose activity change, negative = inhibition, usual class: inhibitors. 360,000 compounds, 4.4% hits; also: potency is read from the fitted curve at half-maximal effect; % is scaled to controls: 0 for no effect and ±100 for the full control effect; nearly all actives have a fitted effect of over 60% in size
#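 Inhibition is scored as reduced AlphaScreen emission. The BAZ2B/b-H3(5-23)K14Ac complex (50 nM each) in PBS pH 7.4, 0.01% Tween-20 meets compound (up to 110 uM) for 30 min at RT before bead addition.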
# An asterisk follows results filed as active; ? = inconclusive; nt = no result shown; [ ] = another dose, or the depositor's remark. In the library only some 5.7% were active in any assay of this set; here they are far more common. Unless noted, calls follow the shape of the dose curve; as a rule, active = well fitted inhibition curve with a large enough effect; inconclusive = small, poorly fitted or top-dose-only effect; inactive = no such curve, though single readings can be large or run the other way.
SMILES,PI5P4Ka inh,KDM4E inh,L3MBTL1 block,HP1b chromo inh,JMJD2A Tudor inh,BAZ2B inh
Cc1c(C(=O)Nc2cccc(C(F)(F)F)c2)oc2ccc(S(=O)(=O)N(C)C3CCCCC3)cc12,nt,nt,nt,28%,-5%,3%
O=C(NNc1nc(-c2ccc(F)cc2)cs1)c1ccccc1,-53*,?,nt,?,-19%,-17%
CC(C)C1C(=O)Nc2ccc(S(=O)(=O)NCc3ccc(Cl)cc3)cc21 (configuration not stated),nt,nt,nt,-5%,-19%,5%[57.1 µM]
O=Nc1c(O)ccc2cc(S(=O)(=O)O)ccc12,-18,nt,nt,9%,2.8µM*,nt
CCOc1ccc(C2CC(=O)NC(NC(=O)c3cccc(Cl)c3)=N2)cc1 (configuration not stated),nt,nt,nt,8%,-10%,4%
C=CCn1c(O)c(N=NC(=S)Nc2cccc(OC)c2)c2ccccc21,-4,-4%,?,?,?,7.9µM*
CCN(CC)c1ccc(C(=O)OCC(=O)NC(C)(C)C)cc1,2,-9%,nt,16%,6%,-10%
CC(=O)Nc1sc(NC(=O)c2ccccc2)nc1-c1cccs1,nt,18%,-3%,27%,-9%,10%
CC1=NN(c2ccc(Cl)c(C(=O)O)c2)C(=O)C1,-17,?,?,-38%,56µM*,-26%
COc1ccc(Br)cc1CNC(=O)CCCn1c(=O)c2cccn2c2ccccc21,nt,nt,nt,27%,-7%,-3%
CCOc1ccc(-n2ccnc2SCC(=O)Nc2cccc3ccccc23)cc1,nt,nt,nt,-21%[57 µM],?,?
Cc1nc(N)sc1-c1csc(NCc2ccccc2)n1,?,?,-4%,-49%,?,32µM*
CCOc1ccc(S(=O)(=O)NCc2cccnc2)cc1NC(=O)c1ccccc1,4,nt,nt,26%[57 µM],1%,nt
CNc1n[nH]c(=S)s1,-57*,-18%,0%,25µM*,5µM*,-24%
S=C(NCc1ccco1)N1CCN(Cc2ccco2)CC1,nt,-4%,3%,?,4.5µM*,?
O=C(O)CCCCCN1C(=O)/C(=C/c2cn(-c3ccccc3)nc2-c2cccs2)SC1=S,-9,nt,nt,?,32µM*,nt
O=C(CCN1CCc2ccccc21)c1ccc2c(c1)OCCO2,?,-21%,-1%,-43%,?,50µM*
O=C(N/N=C/c1c[nH]c2ccccc12)c1sc2ccccc2c1Cl,1,-29%,?,-1%,?,?
Oc1c(CN2CCOCC2)cc(COCc2ccccc2)c2cccnc12,0,25µM*,?,6%,25µM*,11µM*
Cc1ccc(-n2ncc3c2CCCC3NC(=O)CCCN2CCCCC2=O)cc1C (configuration not stated),6,nt,nt,28%,-10%,-10%
COc1cc(/C=N/N=C2/NC(=O)C(CC(=O)O)S2)ccc1OCc1ccc(Cl)cc1 (configuration not stated),-9,-14%,0%,30%,-34%,?
Cc1ccc(NCC(=O)N/N=C/c2cccn2C)cc1,4,-14%,-14%,-26%,?,40µM*
COc1ccc(OC)c(-n2nnnc2SCC(=O)N2CCN(C(=O)c3ccco3)CC2)c1,?,-8%,-3%,-22%,20µM*,-19%
Fc1ccccc1/C=N/N1CCN(Cc2ccccc2Cl)CC1,22,nt,-2%[2.29 µM],-17%,50µM*,50µM*
O=C(NNc1ccc([N+](=O)[O-])cc1)Nc1ccccc1,1,nt,2%,?,-30%,-27%
COc1ccc(S(=O)(=O)N2CCN(C3CCCC(C)C3)CC2)cc1 (configuration not stated),3,nt,nt,45µM*,1.3µM*,18µM*
COc1ccccc1C(=O)NCCC(=O)OCC(=O)Nc1ccc(S(N)(=O)=O)cc1,-11,nt,8%,31%,-8%,5%

# High-throughput results deposited in PubChem BioAssay by National Center for Advancing Translational Sciences (NCATS).
